# In the library only some 6.2% were active in any assay of this set; here they are far more common.
# KB-3-1 tox = qHTS assay for MDR1-selective chemotherapeutics: Primary screen using the parental adenocarcinoma cell KB-3-1. Potency, µM (titrated, usually from 46.1 µM), usual class: cytotoxic. actives 1.4% (n = 400,000). AID 1347075, 2019. KB-3-1 viability, CellTiter-Glo ATP luminescence, 72 h; further: on the % scale 0 is the no-effect control and ±100 the full control effect; nearly all actives have a fitted effect of over 60% in size
#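 Here the drug-naive KB-3-1 line serves as comparator for MDR sub-line selectivity; cells received compound titrations, 72 h at 37 °C, then CellTiter-Glo readout.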
# ATXN viability = Viability Counterscreen for Primary qHTS for Inhibitors of ATXN expression; Potency, µM (doses to about 56.7 µM), hits mostly cytotoxic; S2 cells (HEK-293 line with an ATXN2-luciferase reporter) viability, CellTiter-Fluor protease fluorescence, 24 h; actives 0.49% (n = 400,000); further: nearly all actives have a fitted effect of over 40% in size
# HT1080NT lethal = qHTS for induction of synthetic lethality in tumor cells producing 2HG: qHTS for the HT-1080-NT fibrosarcoma cell line. HT-1080-NT fibrosarcoma viability, CellTiter-Glo ATP luminescence, 48 h. Potency, µM (top dose mostly 46.1 µM), without a hit: top-dose activity, negative = less viability, most hits filed as cytotoxic. actives 1.6% (n = 360,000);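 further: NT is the 2HG producing partner of a matched IDH1 knockdown line; 0% = DMSO-treated cells and -100% = media-only wells without cells; nearly all actives have a fitted effect of over 55% in size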
#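 Viability of the 2HG-overproducing fibrosarcoma line after 48 hours of compound exposure at 37 degrees C was determined by luminescence with CellTiter-Glo, and concentration-effect curves were then fitted and categorized.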
# ATXN2 expr inh = Primary qHTS for Inhibitors of ATXN expression | HEK-293 ATXN2-luciferase reporter, luminescence, 24 h | Potency, µM (doses to about 57 µM), without a hit: at the top dose activity change, negative = inhibition, most hits filed as inhibitors | actives 0.72% (n = 360,000); further: on the % scale 0 is the no-effect control and ±100 the full control effect; nearly all actives have a fitted effect of over 55% in size
#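 qHTS (up to 57 uM final) was run with 24 h compound exposure of reporter cells at 37 °C. Each well was multiplexed: SteadyGlo luminescence measured ATXN2-luciferase expression after a fluorogenic Gly-Phe-AFC viability readout (25 uM final).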
# HT1080 IDH1KD tx = qHTS for induction of synthetic lethality in tumor cells producing 2HG: qHTS for the HT-1080-IDH1KD cell line | HT-1080 IDH1 knockdown viability, ATP luminescence, 48 h | Potency, µM (highest dose often 46.1 µM), without a hit: at the highest dose activity, negative = toxicity, actives largely listed as cytotoxic | actives 2% (n = 360,000);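 further: 0% = DMSO wells and -100% = cell-free medium wells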
#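 IDH1KD HT-1080 cells, 750/well, RPMI + 5% FBS; compound pinned after 2 h settling; 48 h, 37 °C; CellTiter-Glo luminescence; % activity normalised to DMSO and no-cell wells; curves fitted, classed by r2 and efficacy.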
# KB-V1 cytotox = qHTS assay for MDR1-selective chemotherapeutics: Primary screen using the drug-selected MDR subline cells KB-V1. KB-V1 MDR cells viability, CellTiter-Glo, 72 h. Potency, µM (top dose mostly 46.1 µM), hits mostly cytotoxic. actives 3.4% (n = 400,000). AID 1347076, 2019; further: on the % scale 0 is the no-effect control and ±100 the full control effect; nearly all actives have a fitted effect of over 60% in size
#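 KB-V1 MDR subline cells in DMEM (phenol-red free, 10% FBS) exposed to compounds in qHTS concentration series for 72 h at 37 degrees C. Viability read by CellTiter-Glo luminescence; concentration-effect curves fitted after normalization and correction.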
# The depositor's hits bear a star; i = inactive; ? = inconclusive; nt = no result shown; ! = not confirmed by another sample; [ ] = another dose, or the depositor's remark. The call rests on the fitted dose curve; in most records, active means well fitted curve in the direction sought with a large enough effect; inconclusive means small, poorly fitted or top-dose-only effect, or another doubt; inactive means no such curve, though single readings can be large; an effect the other way counts as inactive or inconclusive. Potency means the concentration at half of the fitted maximal effect.
SMILES,KB-3-1 tox,ATXN viability,HT1080NT lethal,ATXN2 expr inh,HT1080 IDH1KD tx,KB-V1 cytotox
CCCCCCCCC[n+]1cccc2c3ccccc3ccc21,?,i,7.3µM*,2.2µM*,10µM*,?
Cc1c(C(=O)NCc2cccnc2)oc2ccccc12,i,i,8%,4%,-1%,16µM*
CC(CCc1ccc2c(c1)OCO2)NN (stereo not given),nt,i,nt,16%,nt,nt
CCOC(=O)c1c(N)sc2c1CCN(Cc1ccccc1)C2,15µM*!,i,nt,-14%,nt,i
N#CC(c1ccccc1)c1ccc([N+](=O)[O-])cc1 (stereo not given),21µM*,i,-1%,-2%,6%,i
CC(C)N(C(=O)Nc1ccc2nsnc2c1)C(C)C,?,i,18µM*,?,?,?
COC(=O)c1cccc(S(=O)(=O)N2CCCC2)c1,i,i,21%,0%,15%,i
CCCn1c2c(c(O)c(C(=O)Nc3ccccc3)c1=O)CCCC2,i,i,0%,8%,-1%,15µM*
O=C(CSc1nnc(-c2cccs2)o1)Oc1ccccc1Cl,i,nt,nt,nt,nt,?
Cc1nc2cc(NC(=O)[C@@H]3C[C@@H](Sc4ccccn4)CN3Cc3ccc4c(c3)OCCO4)ccc2s1,nt,i,nt,nt,nt,nt
C[C@H]1CN([C@@H](C)CO)C(=O)c2cccc(NC(=O)Nc3ccc(C(F)(F)F)cc3)c2O[C@@H]1CN(C)C(=O)Nc1ccc(F)cc1,?,13µM*,?,20µM*,?,i
COc1ccc(NC(=O)C2(C)Cc3c(-c4cccc(C(F)(F)F)c4)ccnc3O2)cc1OC (stereo not given),?,i,21µM*,?,15µM*,i
O=C(CNC(=O)OCc1ccccc1)NC1CCCCCCC1,i,i,12%,23%,12%,18µM*
O=S(=O)(c1ccc(F)cc1)N(CCO)CC(O)Cn1c2ccccc2c2ccccc21 (stereo not given),i,i,?,-22%,18µM*,23µM*
Cc1[nH]c2ccccc2c1C(=O)CCl,i,11µM*,?,nt,?,?
CCN(Cc1ccccc1)c1ccc(/C=C/c2nccc3ccccc23)cc1,i,nt,nt,nt,nt,i
Cc1noc(C)c1COC(=O)c1cc(=O)[nH]c2ccccc12,?,i,0%,5%,-2%,5.8µM*
CCOC(=O)c1c(NC(=O)CN2C(=O)NC3(CCC(C)CC3)C2=O)sc(C)c1-c1ccc(C)cc1 (stereo not given),i,i,-5%,-4%,0%,i
Cc1ccc2nc3sc(C(=O)N4CCCc5ccccc54)c(N)c3cc2c1,?,i,-2%,6%,2%,6.5µM*
COc1ccccc1S(=O)(=O)Cc1ccc(C(=O)N2CCN(c3cccc(Cl)c3)CC2)o1,6.5µM*,?,?,?,21µM*,16µM*
CCOC(=O)COc1ccc(CC)cc1C(=O)c1ccn2nc(-c3ccccc3)cc2n1,i,?,nt,-3%,nt,i
COc1ccc2ccccc2c1/C=N/n1cnnc1,i,i,1%,nt,-1%,i
CC(c1ccccc1)N1CCn2c(nc3cc(NC(=O)c4cccs4)ccc32)C1 (stereo not given),i,i,?,22%,17%[9.24 µM],?
COc1ccc(C(C(=O)NC2CCCCC2)N(Cc2cccs2)C(=O)Cc2c[nH]c3ccccc23)cc1OC (stereo not given),?,i,?,-14%,?,8.2µM*
COc1cccc(N2CC(O)=C(c3nc4ccccc4c(=O)[nH]3)C2=N)c1,4.6µM*,i,1.3µM*,6%,?,?
SMILES,KB-3-1 tox,ATXN viability,HT1080NT lethal,ATXN2 expr inh,HT1080 IDH1KD tx,KB-V1 cytotox
CCN1CCN(CCNC(=O)CCCCCn2c(=O)[nH]c3cc(C(=O)OC)ccc3c2=O)CC1,i,i,8%,2%,-6%,i
COc1ccc(CN2CCOc3ccc(C(O)c4cccnc4)cc3C2)c(F)c1 (stereo not given),nt,i,nt,nt,nt,nt
CC(C)(C)c1ccc(NC(=S)NCc2cccnc2)cc1,i,i,4%,-4%,1%,i
CCN(CC)CCC(c1ccc(N(C)C)cc1)c1c(OC)cc(OC)c2ccc(=O)oc12 (stereo not given),i,10µM*,-2%,3%,-9%,i
CC(=O)Nc1nonc1-c1nnc(SCc2ccc(Cl)cc2)n1C,i,i,nt,-32%,nt,i
CNC[C@H](CC1CCCCC1)NC[C@H](Cc1ccccc1)NCCC12CC3CC(CC(C3)C1)C2,?,16µM*,21µM*,-26%,?,18µM*
Cc1cc(C(=O)NCC2CCC3(CCN(Cc4ccc(F)cc4)CC3)O2)n(C)n1 (stereo not given),nt,i,nt,nt,nt,nt
CCOC(=O)c1sc2nc(CSc3ccccc3)nc(N3CCCN(C)CC3)c2c1C,i,35µM*,-15%,nt,-23%,i
COc1cc(/C=C/C(=O)CC(=O)/C=C/c2ccc(O)c(OC)c2)ccc1O,?,i,?,?,2.6µM*,i
CC(C)C(N)c1csc(Nc2nncc3ccccc23)n1 (stereo not given),i,i,?,0%,?,?
C/C(=N\O)c1ccc(OCC(=O)N2CCCCC2)cc1,nt,?,nt,50%,nt,nt
Cc1ccc(Cl)cc1N1CCN(S(=O)(=O)c2c(C)[nH]c(C)c2C(=O)N2CCCC2)CC1,i,i,-6%,-20%,-18%,i
COc1ccc(NC(=O)c2cc(-c3ccccc3F)no2)cc1,i,i,nt,9%,nt,i
CCN(CC)CCNC(=O)c1cc2c(-c3ccc(Cl)cc3)nn(C)c2s1,?,nt,18µM*,28µM*,18µM*,?
COc1cccc(-c2nc(CS(=O)(=O)CC(=O)NCCc3ccc(Cl)cc3)c(C)o2)c1,i,nt,nt,nt,nt,i
CC(C)c1ccc(COc2ccc(C(=O)N3CCOCC3)cc2)cc1,i,i,-12%,nt,-19%,?
CC1CCc2nn(CC(=O)Nc3ccccc3Cl)cc2C1 (stereo not given),i,i,nt,9%,nt,i
CC(C)(C)NC(=O)CSc1nc2ccc(NC(=O)CSc3nnnn3Cc3ccccc3)cc2s1,i,i,-5%,-19%,16µM*,i
N#CCC1c2ccccc2CCN1C(=O)Nc1cccc(Cl)c1 (stereo not given),i,i,-14%,4%,?,16µM*
O=C(CCc1ccccc1)NCc1ccc2c(c1)CCN2C(=O)c1ccc(Cl)cc1,i,nt,nt,nt,nt,i

# Compound activity deposited in PubChem BioAssay by National Center for Advancing Translational Sciences (NCATS).
